Laboratory results from PubChem BioAssay (EPA / NIEHS).
Values joined by “and” are separate entries in the source; they are usually repeats but may differ in a detail not shown here. Equal values may be shown once. Results filed as inconclusive are left out. Active and inactive are the calls of the source. Rule for the calls, unless noted: active = hit-call score of the fitted dose curve at least 0.9, where 1 is the maximum; inconclusive = response in the unintended direction; inactive = score below 0.9.

Tests used:
[1] = target: human Beta-secretase (BACE), BACE1 (gene 23621) (UniProt P56817); experiment: NVS_ENZ_hBACE: NovaScreen (NVS) Enzymatic Assay for human Beta-secretase (BACE) (AID 2283140);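 note: hits are inhibitors that reduce fluorescent substrate signal versus DMSO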
Chain of human Beta-secretase (BACE), BACE1 (gene 23621) (P56817 whole entry, looked up): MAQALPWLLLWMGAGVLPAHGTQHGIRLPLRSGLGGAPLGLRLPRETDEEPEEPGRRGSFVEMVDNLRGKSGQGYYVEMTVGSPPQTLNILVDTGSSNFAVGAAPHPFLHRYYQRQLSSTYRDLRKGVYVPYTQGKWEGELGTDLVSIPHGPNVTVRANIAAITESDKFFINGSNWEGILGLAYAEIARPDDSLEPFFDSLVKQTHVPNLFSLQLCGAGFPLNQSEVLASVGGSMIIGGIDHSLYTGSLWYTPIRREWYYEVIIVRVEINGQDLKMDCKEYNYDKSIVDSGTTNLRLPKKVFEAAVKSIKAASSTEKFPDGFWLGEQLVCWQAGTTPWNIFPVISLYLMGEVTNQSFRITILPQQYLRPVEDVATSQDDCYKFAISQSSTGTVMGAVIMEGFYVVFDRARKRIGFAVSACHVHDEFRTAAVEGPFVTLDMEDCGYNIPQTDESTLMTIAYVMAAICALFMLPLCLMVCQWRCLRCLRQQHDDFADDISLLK
Summary of the method: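 Cell-free fluorescence-intensity assay of recombinant BACE1 expressed in SF9 cells, read 1 hour after dosing. Loss of signal indicates reduced protease activity, fitted relative to DMSO negative control. Primary screen at 25 uM in duplicate; actives followed in concentration series.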

[2] = target: Cytochrome P450 2C19 (Homo sapiens) (UniProt P33261); experiment: NVS_ADME_hCYP2C19: NovaScreen (NVS) CYP450-related Enzyme Activity (ADME) Assay for human CYP2C19 (AID 2283113);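 note: potency for inhibition seen as loss of fluorescent signal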
Summary of the method: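 Biochemical CYP2C19 inhibition screen: insect-cell recombinant protein plus fluorescent substrate, 1 h, fluorescence intensity. Acetonitrile defined baseline activity. Single 10 uM concentration in duplicate, with concentration-response follow-up for actives.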

[3] = target: human AKT serine/threonine Kinase 1 (AKT1), AKT1 (gene 207) (UniProt P31749); experiment: NVS_ENZ_hAKT1: NovaScreen (NVS) Enzymatic Assay for human AKT serine/threonine Kinase 1 (AKT1) (AID 2283138)
Chain of human AKT serine/threonine Kinase 1 (AKT1), AKT1 (gene 207) (P31749 whole entry, looked up): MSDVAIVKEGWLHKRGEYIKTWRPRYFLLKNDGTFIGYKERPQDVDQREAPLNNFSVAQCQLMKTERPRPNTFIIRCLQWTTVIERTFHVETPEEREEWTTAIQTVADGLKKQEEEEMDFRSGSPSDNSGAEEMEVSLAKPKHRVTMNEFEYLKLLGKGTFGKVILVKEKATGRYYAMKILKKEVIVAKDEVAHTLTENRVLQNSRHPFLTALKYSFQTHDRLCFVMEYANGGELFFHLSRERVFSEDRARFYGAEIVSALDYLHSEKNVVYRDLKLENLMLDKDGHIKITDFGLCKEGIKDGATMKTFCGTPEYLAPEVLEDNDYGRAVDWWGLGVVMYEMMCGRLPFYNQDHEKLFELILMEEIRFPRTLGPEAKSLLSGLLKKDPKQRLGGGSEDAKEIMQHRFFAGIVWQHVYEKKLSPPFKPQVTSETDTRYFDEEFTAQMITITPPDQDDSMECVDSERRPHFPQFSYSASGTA
Summary of the method: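 Cell-free recombinant enzyme with substrate; activity read by fluorescence intensity after electrophoretic mobility shift separating substrate from product, 1 h after dosing. Single-concentration duplicates at 25 uM, then singleton concentration-response up to 50 uM; loss of signal versus DMSO.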

[4] = target: human CYP2C9, CYP2C9 (gene 1559) (UniProt P11712); experiment: NVS_ADME_hCYP2C9: NovaScreen (NVS) CYP450-related Enzyme Activity (ADME) Assay for human CYP2C9 (AID 2283108)
Chain of human CYP2C9, CYP2C9 (gene 1559) (P11712 whole entry, looked up): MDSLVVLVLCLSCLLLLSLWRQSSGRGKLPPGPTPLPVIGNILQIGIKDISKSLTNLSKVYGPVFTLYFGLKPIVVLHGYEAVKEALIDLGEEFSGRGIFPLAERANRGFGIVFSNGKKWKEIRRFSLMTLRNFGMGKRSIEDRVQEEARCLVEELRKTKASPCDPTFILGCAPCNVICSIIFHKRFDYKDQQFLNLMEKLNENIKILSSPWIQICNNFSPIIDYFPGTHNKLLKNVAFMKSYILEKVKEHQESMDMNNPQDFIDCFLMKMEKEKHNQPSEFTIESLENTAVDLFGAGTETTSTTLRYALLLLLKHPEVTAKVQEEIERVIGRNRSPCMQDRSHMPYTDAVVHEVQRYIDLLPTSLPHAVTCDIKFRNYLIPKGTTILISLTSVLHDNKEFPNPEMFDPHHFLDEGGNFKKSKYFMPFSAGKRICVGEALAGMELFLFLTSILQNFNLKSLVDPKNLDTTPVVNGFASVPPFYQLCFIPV
Summary of the method: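 Cell-free assay of recombinant human CYP2C9 produced in Sf9 cells, with enzyme activity read by fluorescence intensity 0.75 h after compound addition. Loss of signal versus an acetonitrile negative control indicates inhibition. Primary screen used 10 uM in duplicate; actives were retested in concentration series.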

[5] = target: rat CYP2A2, Cyp2a2 (gene 24895) (UniProt P15149); experiment: NVS_ADME_rCYP2A2: NovaScreen (NVS) CYP450-related Enzyme Activity (ADME) Assay for rat CYP2A2 (AID 2283116)
Chain of rat CYP2A2, Cyp2a2 (gene 24895) (P15149 whole entry, looked up): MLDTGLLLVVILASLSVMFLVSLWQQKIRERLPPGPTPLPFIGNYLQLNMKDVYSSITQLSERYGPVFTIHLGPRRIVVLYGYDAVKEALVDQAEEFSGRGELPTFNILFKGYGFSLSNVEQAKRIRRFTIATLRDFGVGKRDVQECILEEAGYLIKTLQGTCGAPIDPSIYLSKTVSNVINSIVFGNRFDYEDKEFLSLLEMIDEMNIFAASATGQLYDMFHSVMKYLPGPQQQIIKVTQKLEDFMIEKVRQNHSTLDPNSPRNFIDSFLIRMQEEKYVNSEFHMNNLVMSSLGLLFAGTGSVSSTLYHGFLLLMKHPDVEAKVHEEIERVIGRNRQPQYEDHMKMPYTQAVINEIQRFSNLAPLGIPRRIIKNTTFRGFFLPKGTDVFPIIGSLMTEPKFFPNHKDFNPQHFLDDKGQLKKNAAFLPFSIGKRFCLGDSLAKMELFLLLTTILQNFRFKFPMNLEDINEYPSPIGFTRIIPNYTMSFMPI
Summary of the method: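 Cell-free recombinant rat CYP2A2 activity with fluorogenic substrate, fluorescence read 0.2 h after dosing. Chemicals screened at 10 uM in duplicate, hits then run in concentration-response up to 20 uM; signal loss versus acetonitrile baseline.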

rat CYP2B1, gene 24300 = experiment: NVS_ADME_rCYP2B1: NovaScreen (NVS) CYP450-related Enzyme Activity (ADME) Assay for rat CYP2B1 (AID 2283117)
Summary of the method: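 Recombinant rat CYP2B1 with fluorogenic substrate, read at 0.75 h. Primary screen in duplicate at 10 uM; compounds meeting threshold (e.g., 30% inhibition) re-run in concentration-response up to 20 uM. Fitted against acetonitrile control.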

[6] = target: human Caspase 5 (CASP5), CASP5 (gene 838) (UniProt P51878); experiment: NVS_ENZ_hCASP5: NovaScreen (NVS) Enzymatic Assay for human Caspase 5 (CASP5) (AID 2283137)
Chain of human Caspase 5 (CASP5), CASP5 (gene 838) (P51878 whole entry, looked up): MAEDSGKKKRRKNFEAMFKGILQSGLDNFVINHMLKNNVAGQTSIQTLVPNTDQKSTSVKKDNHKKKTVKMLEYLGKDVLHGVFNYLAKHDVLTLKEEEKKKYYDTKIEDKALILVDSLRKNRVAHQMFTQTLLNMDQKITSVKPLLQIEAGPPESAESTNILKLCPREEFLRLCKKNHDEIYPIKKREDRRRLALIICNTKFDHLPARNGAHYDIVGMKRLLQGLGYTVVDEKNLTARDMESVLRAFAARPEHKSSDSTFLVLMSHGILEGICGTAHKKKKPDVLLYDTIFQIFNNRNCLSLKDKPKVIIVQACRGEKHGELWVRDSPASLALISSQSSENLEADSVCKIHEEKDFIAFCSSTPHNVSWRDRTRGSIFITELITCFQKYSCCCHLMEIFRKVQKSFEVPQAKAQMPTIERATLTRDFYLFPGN
Summary of the method: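 Recombinant E. coli-expressed human caspase 5 in a cell-free enzyme assay; fluorescence intensity read 2 hours after chemical dosing. Single-concentration duplicate screen at 25 uM, then concentration-response up to 50 uM for hits; DMSO negative control.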

[7] = target: Cytochrome P450 3A4 (Homo sapiens) (UniProt P08684); experiment: NVS_ADME_hCYP3A4: NovaScreen (NVS) CYP450-related Enzyme Activity (ADME) Assay for human CYP3A4 (AID 2283110)
Chain of Cytochrome P450 3A4 (Homo sapiens) (P08684 whole entry, looked up): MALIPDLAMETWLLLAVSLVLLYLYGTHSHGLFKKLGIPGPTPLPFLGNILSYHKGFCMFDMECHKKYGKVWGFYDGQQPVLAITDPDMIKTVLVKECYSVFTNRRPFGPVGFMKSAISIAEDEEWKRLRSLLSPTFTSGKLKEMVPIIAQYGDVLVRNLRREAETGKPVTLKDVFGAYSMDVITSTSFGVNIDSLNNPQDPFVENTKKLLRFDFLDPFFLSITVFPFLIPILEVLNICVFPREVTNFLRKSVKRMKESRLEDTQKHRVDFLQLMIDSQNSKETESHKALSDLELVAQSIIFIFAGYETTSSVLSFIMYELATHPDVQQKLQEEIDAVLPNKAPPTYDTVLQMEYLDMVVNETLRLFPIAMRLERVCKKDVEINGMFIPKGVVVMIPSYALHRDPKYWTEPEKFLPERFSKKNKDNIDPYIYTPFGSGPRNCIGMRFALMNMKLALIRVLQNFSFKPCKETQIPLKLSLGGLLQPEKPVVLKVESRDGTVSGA
Summary of the method: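 Cell-free assay using insect-cell-expressed human CYP3A4 with a fluorogenic substrate; fluorescence intensity was read 0.33 hour after dosing. Loss of signal relative to acetonitrile vehicle indicated inhibition. Primary single-concentration screen at 10 uM, in duplicate, then concentration series.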

[8] = target: rat CYP2A1, Cyp2a1 (gene 24894) (UniProt P11711); experiment: NVS_ADME_rCYP2A1: NovaScreen (NVS) CYP450-related Enzyme Activity (ADME) Assay for rat CYP2A1 (AID 2283114; active = hit-call score of the fitted dose curve at least 0.9, where 1 is the maximum; inactive = score below 0.9)
Chain of rat CYP2A1, Cyp2a1 (gene 24894) (P11711 whole entry, looked up): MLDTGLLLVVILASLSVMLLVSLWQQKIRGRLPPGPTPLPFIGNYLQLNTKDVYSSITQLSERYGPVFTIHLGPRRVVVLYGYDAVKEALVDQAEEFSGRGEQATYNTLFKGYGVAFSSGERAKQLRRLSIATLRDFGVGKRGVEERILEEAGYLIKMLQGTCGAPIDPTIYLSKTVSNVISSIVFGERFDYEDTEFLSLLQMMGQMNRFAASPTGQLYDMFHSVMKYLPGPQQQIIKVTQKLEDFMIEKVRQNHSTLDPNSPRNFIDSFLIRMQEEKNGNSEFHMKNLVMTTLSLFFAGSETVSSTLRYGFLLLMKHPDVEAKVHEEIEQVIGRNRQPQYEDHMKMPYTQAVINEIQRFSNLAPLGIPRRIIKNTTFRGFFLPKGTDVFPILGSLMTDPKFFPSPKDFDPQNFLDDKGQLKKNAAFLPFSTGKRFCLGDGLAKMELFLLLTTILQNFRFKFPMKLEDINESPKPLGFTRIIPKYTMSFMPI
Summary of the method: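 Recombinant rat CYP2A1, cell-free, fluorogenic substrate turnover read by fluorescence intensity 0.75 h after dosing. Primary screen at 10 uM in duplicate; actives rerun as concentration-response up to 20 uM; loss of signal versus acetonitrile control.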

[9] = target: rat CYP2C11, Cyp2c11 (gene 29277) (UniProt P08683); experiment: NVS_ADME_rCYP2C11: NovaScreen (NVS) CYP450-related Enzyme Activity (ADME) Assay for rat CYP2C11 (AID 2283118)
Chain of rat CYP2C11, Cyp2c11 (gene 29277) (P08683 whole entry, looked up): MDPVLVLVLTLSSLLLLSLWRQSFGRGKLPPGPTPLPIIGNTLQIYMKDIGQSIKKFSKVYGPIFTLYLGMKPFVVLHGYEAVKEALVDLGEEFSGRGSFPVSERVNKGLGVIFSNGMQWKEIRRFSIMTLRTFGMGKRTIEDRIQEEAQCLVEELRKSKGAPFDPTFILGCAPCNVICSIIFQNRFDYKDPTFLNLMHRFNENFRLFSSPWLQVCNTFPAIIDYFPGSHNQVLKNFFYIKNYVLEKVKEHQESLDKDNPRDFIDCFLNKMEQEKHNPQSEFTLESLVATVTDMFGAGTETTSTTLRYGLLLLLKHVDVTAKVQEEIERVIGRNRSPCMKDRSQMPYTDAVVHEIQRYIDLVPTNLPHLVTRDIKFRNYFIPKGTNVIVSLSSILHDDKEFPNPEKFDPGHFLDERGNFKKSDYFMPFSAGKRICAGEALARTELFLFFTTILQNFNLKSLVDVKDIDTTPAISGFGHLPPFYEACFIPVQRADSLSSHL
Summary of the method: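 Cell-free recombinant rat enzyme with fluorescent substrate; readout 0.33 h after dosing, loss of signal versus acetonitrile control. Initial duplicate single-point at 10 uM; actives rerun in concentration series.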

[10] = target: rat CYP2C13, Cyp2c13 (gene 171521) (UniProt P20814); experiment: NVS_ADME_rCYP2C13: NovaScreen (NVS) CYP450-related Enzyme Activity (ADME) Assay for rat CYP2C13 (AID 2283121)
Chain of rat CYP2C13, Cyp2c13 (gene 171521) (P20814 whole entry, looked up): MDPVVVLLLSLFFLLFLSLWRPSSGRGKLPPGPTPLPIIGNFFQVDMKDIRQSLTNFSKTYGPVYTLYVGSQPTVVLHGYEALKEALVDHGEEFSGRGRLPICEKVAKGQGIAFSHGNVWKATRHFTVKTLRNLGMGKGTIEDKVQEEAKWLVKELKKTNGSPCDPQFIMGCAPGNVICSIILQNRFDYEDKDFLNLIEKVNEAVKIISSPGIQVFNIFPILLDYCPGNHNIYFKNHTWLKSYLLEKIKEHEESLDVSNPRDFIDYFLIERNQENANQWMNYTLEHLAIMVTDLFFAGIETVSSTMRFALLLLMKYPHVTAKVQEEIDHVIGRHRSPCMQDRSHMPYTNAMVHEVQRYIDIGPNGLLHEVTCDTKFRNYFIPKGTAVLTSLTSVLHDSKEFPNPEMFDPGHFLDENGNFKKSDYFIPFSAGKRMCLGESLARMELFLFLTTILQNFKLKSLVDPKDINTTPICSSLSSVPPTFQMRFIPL
Summary of the method: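 Recombinant rat CYP2C13 with fluorogenic substrate, 0.75 h cell-free incubation; primary screen in duplicate at 10 uM, actives followed in concentration series. Fluorescence loss relative to acetonitrile control indicates inhibition.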

[11] = target: rat CYP2C12, Cyp2c12 (gene 25011) (UniProt P11510); experiment: NVS_ADME_rCYP2C12: NovaScreen (NVS) CYP450-related Enzyme Activity (ADME) Assay for rat CYP2C12 (AID 2283119)
Summary of the method: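 Cell-free recombinant rat CYP2C12 activity read by fluorescence 0.5 h after dosing; loss of signal versus acetonitrile control. Primary screen in duplicate at 10 uM; actives then run in concentration-response format.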

rat CYP2C6, gene 293989 = experiment: NVS_ADME_rCYP2C6: NovaScreen (NVS) CYP450-related Enzyme Activity (ADME) Assay for rat CYP2C6 (AID 2283120)
Summary of the method: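 Cell-free recombinant rat CYP2C6 with fluorogenic substrate, read by fluorescence 1 h after dosing; acetonitrile as negative control. Primary screen at 10 uM in duplicate, actives then in concentration-response up to 20 uM.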

rat CYP3A1, gene 25642 = experiment: NVS_ADME_rCYP3A1: NovaScreen (NVS) CYP450-related Enzyme Activity (ADME) Assay for rat CYP3A1 (AID 2283126)
Summary of the method: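 Cell-free recombinant CYP assay with fluorescent substrate, read 0.5 h after dosing. Screened at 10 uM in duplicate, hits at up to 20 uM in concentration-response; loss of signal versus acetonitrile baseline.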

[12] = target: rat CYP3A2, Cyp3a2 (gene 266682) (UniProt P05183); experiment: NVS_ADME_rCYP3A2: NovaScreen (NVS) CYP450-related Enzyme Activity (ADME) Assay for rat CYP3A2 (AID 2283128)
Summary of the method: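 Cell-free rat CYP3A2 enzyme assay with fluorescent substrate, read 0.5 h after dosing. Primary duplicate screen at 10 uM; actives run in concentration-response up to 20 uM, relative to acetonitrile baseline.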

[13] = target: human Acetylcholinesterase (AChE), ACHE (gene 43) (UniProt P22303); experiment: NVS_ENZ_hAChE: NovaScreen (NVS) Enzymatic Assay for human Acetylcholinesterase (AChE) (AID 2283129)
Chain of human Acetylcholinesterase (AChE), ACHE (gene 43) (P22303 whole entry, looked up): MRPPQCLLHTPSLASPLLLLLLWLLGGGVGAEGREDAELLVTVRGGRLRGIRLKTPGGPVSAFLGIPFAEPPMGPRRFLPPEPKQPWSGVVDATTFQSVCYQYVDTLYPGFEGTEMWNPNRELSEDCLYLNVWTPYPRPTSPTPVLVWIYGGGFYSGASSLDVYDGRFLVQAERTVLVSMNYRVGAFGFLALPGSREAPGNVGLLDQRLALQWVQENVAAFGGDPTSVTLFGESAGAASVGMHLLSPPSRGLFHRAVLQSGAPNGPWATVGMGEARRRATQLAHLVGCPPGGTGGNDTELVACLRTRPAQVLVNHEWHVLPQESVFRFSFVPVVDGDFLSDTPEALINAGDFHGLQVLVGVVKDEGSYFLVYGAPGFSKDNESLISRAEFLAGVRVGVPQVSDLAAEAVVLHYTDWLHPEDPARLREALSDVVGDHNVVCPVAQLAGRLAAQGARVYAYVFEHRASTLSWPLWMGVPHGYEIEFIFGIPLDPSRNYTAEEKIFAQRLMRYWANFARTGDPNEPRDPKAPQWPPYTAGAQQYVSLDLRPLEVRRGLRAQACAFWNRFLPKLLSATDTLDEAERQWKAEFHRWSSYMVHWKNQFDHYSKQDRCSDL
Summary of the method: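 Cell-free colorimetric enzyme-activity assay; compounds read 0.33 hour after dosing, loss of signal vs DMSO baseline. Primary screen in duplicate at 25 uM single concentration, with active compounds retested in concentration series.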

For `C=C(C)C(=O)[O][Sn]([CH2]CCC)([CH2]CCC)[CH2]CCC`, the AC50 [1] was 8770 nM (active).

In the case of `CCOP(=S)(OCC)SCSP(=S)(OCC)OCC`, the AC50 [2] is reported as 4.36 µM (active) and the outcome [3] is reported as “inactive”.

`O=C(O)C(F)(F)C(F)(F)C(F)(F)C(F)(F)C(F)(F)C(F)(F)F` was tested, and the AC50 [1] was 18600 nM (active).

In the case of `CCCCCCCCC(=O)NCc1ccc(O)c(OC)c1`, the AC50 [4] is reported as 3950 nM (active) and the AC50 [2] is reported as 1.66 µM (active).

In the case of `CC(C)C1CCC(Cc2ccc(Cl)cc2)C1(O)Cn1cncn1` (stereo not given), the AC50 [5] is reported as 106 nM (active) and the AC50 (rat CYP2B1, gene 24300) is reported as 2040 nM (active).

In the case of `O=[N+]([O-])c1ccc2c3c(cccc13)CC2`, the AC50 [6] is reported as 25000 nM (active).

In the case of `CC(C)CCCCCCOC(=O)c1ccccc1C(=O)OCCCCCCC(C)C`, the AC50 [1] is reported as 8090 nM (active).

In the case of `Fc1ccc(C2(Cn3cncn3)OC2c2ccccc2Cl)cc1` (stereo not given), the AC50 [4] is reported as 6500 nM (active), the AC50 [7] is reported as 5960 nM (active) and the AC50 [2] is reported as 1.56 µM (active). The AC50 [8] was 2980 nM (active), the AC50 [5] was 353 nM (active) and the AC50 (rat CYP2B1, gene 24300) was 3090 nM (active). The AC50 [9] was 974 nM (active) and the AC50 [10] was 377 nM (active).

`Nc1cccc2ccccc12` was tested, and the AC50 [6] was 45200 nM (active).

With `Nc1ccc(-c2ccc(N)c(Cl)c2)cc1Cl` the AC50 [4] was 1240 nM (active) and the AC50 [2] was 2.34 µM (active).

`Cn1sc(Cl)cc1=O` was tested, and the AC50 [7] was 2770 nM (active), the AC50 [2] was 5.77 µM (active) and the outcome [6] was “inactive”. For the same compound, the outcome [1] was “inactive”.

`Clc1ccc(C2(Cn3cncn3)CC(Br)CO2)c(Cl)c1` (stereo not given) was tested, and the AC50 [4] was 6630 nM (active), the AC50 [7] was 2000 nM (active) and the AC50 [2] was 0.243 µM (active). For the same compound, the AC50 [8] was 577 nM (active), the AC50 [5] was 82.9 nM (active) and the AC50 (rat CYP2B1, gene 24300) was 41.1 nM (active). For the same compound, the AC50 [9] was 1590 nM (active), the AC50 [11] was 11000 nM (active) and the AC50 (rat CYP2C6, gene 293989) was 4680 nM (active). For the same compound, the AC50 [10] was 1870 nM (active), the AC50 (rat CYP3A1, gene 25642) was 721 nM (active) and the AC50 [12] was 1910 nM (active).

`C=CC(=O)OCCCCCC(C)C` was tested, and the outcome [3] was “inactive”.

For `COP(=S)(OC)Oc1ccc(S(=O)(=O)N(C)C)cc1`, the AC50 [4] was 77.9 nM (active) and the AC50 [2] was 0.19 µM (active).

`Oc1ccc(-c2ccccc2)cc1` was tested, and the AC50 [2] was 0.47 µM (active).

With `O=S(=O)(c1ccc(Cl)cc1)c1ccc(Cl)cc1` the AC50 [2] was 1.39 µM (active) and 821 nM (active).

With `Oc1cccc2cccnc12` the outcome [13] was “inactive”.

In the case of `CCCCCCCCc1ccc(O)cc1`, the outcome [6] is reported as “inactive”.

With `CCOP(=S)(OCC)Oc1ccc(S(C)=O)cc1` (stereo not given) the AC50 [4] was 3310 nM (active) and the AC50 [2] was 0.528 µM (active).

In the case of `CCC(=O)C(CC(C)N(C)C)(c1ccccc1)c1ccccc1` (stereo not given), the outcome [3] is reported as “inactive”.

For `O=C(Nc1ccc2[nH]ccc2c1)c1cc2cc(F)ccc2n1Cc1cccc(F)c1`, the outcome [1] was “inactive”.

In the case of `CC(C)(C)c1cc(O)ccc1O`, the AC50 [4] is reported as 5930 nM (active), the outcome [7] is reported as “inactive” and the AC50 [2] is reported as 5.9 µM (active). The outcome [13] was “inactive”.

`CCN1CCC2(CC1)COc1cc3c(cc12)N(C(=O)c1ccc(-c2ccc(-c4nnc(C)o4)cc2C)cc1)CC3` was tested, and the AC50 [2] was 2.84 µM (active), the AC50 [13] was 4690 nM (active) and the AC50 [1] was 28300 nM (active).
